Screening results deposited in PubChem by National Center for Advancing Translational Sciences (NCATS).
Hits are enriched below; roughly 19% of the tested compounds scored in any of these assays.
DT40 TDP1 no CPT: qHTS for Inhibitors of human tyrosyl-DNA phosphodiesterase 1 (TDP1): qHTS in cells in absence of CPT; actives 15% (n = 420,000); AID 686978, 2013; DT40 Tdp1-/- hTDP1 cells, no CPT, ATP luminescence, 48 h; Potency, µM (doses to about 46.2 µM), most hits filed as inhibitors; also: nearly all actives have a fitted effect of over 55% in size
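Growth of hTDP1-complemented DT40 Tdp1-knockout cells is measured by ATP luminescence after at least 48 hr compound exposure at 37 °C, with DMSO substituting for the 20 nM CPT used in the parallel screen.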
VP16 counter: counter-screen for ROR gamma inhibitors: Gal4-VP16 reporter; Drosophila S2 Gal4-VP16 UAS-luciferase, luminescence, 20 h; Potency, µM (top dose mostly 53.6 µM), hits mostly inhibitors; actives 3.5% (n = 310,000); AID 2546;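 also: Gal4-VP16 expression switched on by copper sulfate through the metallothionein promoter; nearly all actives have a fitted effect of over 50% in size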
RORg inh: ROR gamma (mouse) transcription inhibition; P51450; Drosophila S2 Gal4-RORgamma UAS-luciferase reporter, 20 h; Potency, µM (highest dose often 53.6 µM), actives largely listed as inhibitors; actives 5.4% (n = 310,000); also: nearly all actives have a fitted effect of over 60% in size
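Using a luciferase readout, inhibitors were identified by reduced reporter activity in Drosophila cells coexpressing a copper-inducible Gal4–ROR gamma fusion and UAS-driven Photinus luciferase, incubated 20 hr after 700 uM copper sulfate.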
TDP1 cell CPT: DT40-hTDP1 cell growth loss with CPT. Potency, µM (top dose mostly 46.2 µM), actives largely listed as inhibitors. chicken DT40 Tdp1-/-;hTDP1 cells + 20 nM CPT, ATP luminescence, 48 h. actives 12% (n = 420,000); also: nearly all actives have a fitted effect of over 55% in size
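Chicken DT40 Tdp1-/- cells stably complemented with human TDP1 were seeded at 400 cells/well in medium containing 20 nM camptothecin, exposed to pin-transferred compounds, and grown at 37 °C for at least 48 hr. Viability was read as ATP luminescence.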
TDP1 block: TDP1 (human) enzyme inhibition; recombinant TDP1, AlphaScreen DNA substrate cleavage; Potency, µM (series often up to 130 µM), usual class: inhibitors; actives 0.28% (n = 350,000); also: nearly all actives have a fitted effect of over 40% in size
Target sequence (Q9NUW8 whole entry, looked up): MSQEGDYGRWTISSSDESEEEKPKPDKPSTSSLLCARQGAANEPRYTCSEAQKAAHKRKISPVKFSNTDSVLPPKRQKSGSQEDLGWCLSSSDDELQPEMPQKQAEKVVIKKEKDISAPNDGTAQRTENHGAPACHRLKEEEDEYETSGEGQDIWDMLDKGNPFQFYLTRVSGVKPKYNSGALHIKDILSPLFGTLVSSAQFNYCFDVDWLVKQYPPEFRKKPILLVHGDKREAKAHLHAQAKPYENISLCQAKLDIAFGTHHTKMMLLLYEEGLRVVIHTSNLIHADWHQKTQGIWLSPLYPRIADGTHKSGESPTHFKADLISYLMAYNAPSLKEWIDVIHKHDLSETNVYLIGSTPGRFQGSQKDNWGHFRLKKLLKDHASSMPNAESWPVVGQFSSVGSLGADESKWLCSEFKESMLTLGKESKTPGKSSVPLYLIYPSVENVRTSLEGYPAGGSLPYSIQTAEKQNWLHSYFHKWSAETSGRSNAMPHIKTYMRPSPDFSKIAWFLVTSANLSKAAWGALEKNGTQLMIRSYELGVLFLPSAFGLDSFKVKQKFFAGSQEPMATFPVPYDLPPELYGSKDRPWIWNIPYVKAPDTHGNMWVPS
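Here, a 5' biotin and 3' phosphotyrosine-FITC DNA oligonucleotide reports Tdp1 activity: intact substrate bridges AlphaScreen beads, while cleavage leaves a 3' phosphate and drops signal. All incubations at room temperature.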
Each line names hits and unclear results; the compound was inactive in the other large screens. Calls follow the shape of the dose curve; as a rule, active = well fitted curve in the direction sought with a large enough effect; inconclusive = small, poorly fitted or top-dose-only effect, or another doubt; inactive = no such curve, though single readings can be large; an effect the other way counts as inactive or inconclusive.

N#C/C(=C\c1ccc([N+](=O)[O-])o1)c1nc2ccccc2[nH]1	DT40 TDP1 no CPT 0.82µM, VP16 counter 1.58µM, RORg inh 2µM, TDP1 cell CPT 0.581µM
CN(C)c1ccc(C=C2C=C(c3ccccc3)OC2=O)cc1	DT40 TDP1 no CPT 10µM, TDP1 cell CPT 18µM (no result: VP16 counter, RORg inh, TDP1 block)
CCn1ncc(Br)c1C(=O)N(C)C12CC3CC(CC(C3)C1)C2	DT40 TDP1 no CPT inconclusive, TDP1 cell CPT inconclusive
CC(C)C[C@H]1CNC(=O)C(=O)N1C[C@H]1CCCN1C[C@H](CC(C)C)N1C[C@H](Cc2ccccc2)N(CCc2ccccc2)C(=O)C1=O	DT40 TDP1 no CPT 29.1µM, TDP1 cell CPT 20.6µM (no result: VP16 counter, RORg inh, TDP1 block)
CCOC(=O)N1CCN(C(=O)c2cn(C)c3ccc(S(=O)(=O)N4CCOCC4)cc3c2=O)CC1	none
COc1ccc(N(CC(=O)NC(C)c2ccccc2)S(=O)(=O)c2c(C)noc2C)cc1 (stereo not given)	DT40 TDP1 no CPT inconclusive
OCC1(Cc2ccc(F)cc2)CCCN(Cc2ccc(F)cc2Cl)C1 (stereo not given)	DT40 TDP1 no CPT 25.9µM, RORg inh inconclusive
Cc1ccc(-n2c(SCC(=O)N3CCOCC3)nnc2-c2cccnc2)cc1	none
Cc1cc(N2CCCC2)nc2ccc(NC(=S)NC(C)C)cc12	DT40 TDP1 no CPT 16µM, TDP1 cell CPT inconclusive
O=C(NCCC1=CCCCC1)c1cc2c(s1)CS(=O)(=O)C2	VP16 counter inconclusive
CCN(CC(=O)Nc1ccc(S(=O)(=O)N2CCCC2)cc1)Cc1ccccc1	DT40 TDP1 no CPT inconclusive, TDP1 cell CPT 16µM (no result: VP16 counter, RORg inh)
CCOC(=O)C1=C(C)OC(N)=C(C#N)C1c1c(C)nn(-c2ccccc2)c1Cl (stereo not given)	DT40 TDP1 no CPT inconclusive, VP16 counter inconclusive, RORg inh inconclusive
Cc1cccc2[nH]c3c(N4CCN(C(=O)c5ccco5)CC4)ncnc3c12	DT40 TDP1 no CPT 18µM, TDP1 cell CPT inconclusive
c1ccc2c(N3CCCCC3)ncnc2c1	DT40 TDP1 no CPT 20.6µM, TDP1 cell CPT inconclusive
C=CCn1c(SCC(=O)c2[nH]c(C)c(C(=O)OCC)c2C)nc2scc(-c3ccc(OC)c(OC)c3)c2c1=O	DT40 TDP1 no CPT 13µM, VP16 counter 10µM, RORg inh 10µM, TDP1 cell CPT 15µM
COc1ccc2oc(=O)c(C(=O)NCc3ccc(C)cc3)cc2c1	DT40 TDP1 no CPT inconclusive (no result: TDP1 block)
O=C(CNC(=O)c1cccs1)NCCc1ccco1	none (no result: VP16 counter, RORg inh)
CCC(=O)c1cc(F)c(N2CCN(S(=O)(=O)c3ccc(C)cc3)CC2)cc1C	DT40 TDP1 no CPT 21µM, RORg inh inconclusive, TDP1 cell CPT inconclusive
O=C(CSc1nnc(-c2ccco2)o1)N1c2ccccc2CCc2ccccc21	DT40 TDP1 no CPT 23µM, TDP1 cell CPT inconclusive
O=C(CSc1nnnn1-c1ccc(O)cc1)c1cc2ccccc2o1	DT40 TDP1 no CPT inconclusive, TDP1 cell CPT 13µM
CCCN(CCC)CCCNC(=O)C1CCCN(Cc2nc(-c3ccc(Cl)cc3)oc2C)C1 (stereo not given)	DT40 TDP1 no CPT 9.2µM, TDP1 cell CPT 12µM (no result: VP16 counter, RORg inh)
COC(=O)C1=C(C)N(Cc2ccco2)C(=O)N[C@@H]1c1cccc(C(F)(F)F)c1	none (no result: DT40 TDP1 no CPT, TDP1 cell CPT)
CCOc1ccccc1NC(=O)CSc1nccn1-c1cccc(C)c1	DT40 TDP1 no CPT 18.4µM, TDP1 cell CPT 20.6µM (no result: VP16 counter, RORg inh)
CCOC(=O)c1c(C)[nH]c(C(=O)CSc2nnc(-c3ccncc3)n2CC)c1C	none
Cc1noc(C)c1COc1ccc(C(=O)OCC(=O)Nc2ccc(S(N)(=O)=O)cc2)cc1	DT40 TDP1 no CPT 16µM, TDP1 cell CPT inconclusive (no result: VP16 counter, RORg inh)
CC(C)CC1=NN(C(=O)c2ccncc2)C(O)(C(F)(F)F)C1 (stereo not given)	DT40 TDP1 no CPT 3.3µM, VP16 counter inconclusive, TDP1 cell CPT 2.9µM
CCCC(=O)Nc1nnc(CC(=O)N2CCCC2)s1	RORg inh 1.26µM
CC1Cc2ccccc2N1C(=O)CSc1nncn1C (stereo not given)	none
O=C(Cn1c(=O)n(Cc2ccccc2)c(=O)c2sc3ccccc3c21)Nc1ccc(F)cc1	DT40 TDP1 no CPT 15µM, TDP1 cell CPT 15µM (no result: VP16 counter, RORg inh)
COCCNc1nc(NCc2ccc(C(C)C)cc2)c2sccc2n1	DT40 TDP1 no CPT 12µM, TDP1 cell CPT 12µM (no result: VP16 counter, RORg inh, TDP1 block)
O=C(CCNS(=O)(=O)c1ccccc1Cl)OCc1nnc(-c2ccccc2Cl)o1	none (no result: VP16 counter, RORg inh)
